In PubChem BioAssay one finds composite z-score and z-score data, which are given here for five compounds.

Molecules are shown by their SMILES. Where “and” joins values, the source holds several entries; their conditions need not be identical. Identical values can stand only once. Calls of active or inactive are those of the source.

Assay [1] concerns Plasmodium falciparum Sir2 (PF13_0152, Sir2A). The assay can be described thus: pfSir2 binders on small-molecule microarrays, primary screen, biochemical, small-molecule microarray, 635 nm fluorescence (AID 1098).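 Note: score merges spot fluorescence intensity with its signal-to-noise ratio.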 The settings on record: small-molecule microarray binding, fluorescence 635 nm; higher = more signal.
The nature of assay [2]: small-molecule microarray binders of probe aDKK1, primary screen, biochemical, biotinylated probe, 635/667 nm fluorescence (AID 1099).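 Note: score merges 667nm spot fluorescence with signal to noise across triplicate slides.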 The settings on record: higher = more signal.
A short description of assay [3]: small-molecule microarray binders of probe aCHRDL2, primary screen, biochemical, biotinylated probe, 635/667 nm fluorescence (AID 1100). The settings on record: higher = more signal.
A short description of assay [4]: splicing luciferase reporter signal modulators, primary screen, spliceosome inhibition project, cell-based, HEK293, splice +/- reporter (AID 1101).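 Note: HEK293 cells carrying a splicing-competent luciferase reporter gene; test concentration not given here.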 The settings on record: luminescence, 24 h, higher = more signal, called active from +8 up or from −8 down. Background: In a reporter assay the amount or activity of a reporter protein is the signal.
Assay [5] concerns the target Fibroblast growth factor 10 (Homo sapiens) (UniProt O15520). The assay can be described thus: FGF10 binders on small-molecule microarrays, primary screen, biochemical, small-molecule microarray, 635 nm fluorescence (AID 1102). To be noted: FGF10 binding, fluorescence 635 nm, higher = more signal.
Assay [6] deals with glycogen synthase kinase-3 (GSK3A per assay name; protocol says GSK3B). The assay can be described thus: GSK3 binders on small-molecule microarrays, primary screen, biochemical, small-molecule microarray, 635 nm fluorescence, GSK3A (AID 1103). Note: the record names both GSK3A and GSK3B. The settings on record: small-molecule microarray binding, fluorescence 635 nm; higher = more signal.
In assay [7] the target is Epidermal growth factor receptor (Homo sapiens) (UniProt P00533). The assay can be described thus: EGFR binders on small-molecule microarrays, primary screen, biochemical, small-molecule microarray, 635 nm fluorescence (AID 1104).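 Note: score merges 667 nm emission intensity with spot signal to noise over triplicate slides.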 To be noted: EGFR binding, higher = more signal.
The target in assay [8] is Follistatin-related protein 3 (Homo sapiens) (UniProt O95633). The assay can be described thus: FSTL3 binders on small-molecule microarrays, primary screen, biochemical, small-molecule microarray, 635 nm fluorescence (AID 1105).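 Note: score merges emission near 667 nm and signal to noise per printed spot across three slides.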 The settings on record: FSTL3 binding, higher = more signal.
For assay [9], the target named is Dickkopf-related protein 1 (Homo sapiens) (UniProt O94907). The assay can be described thus: DKK1 binders on small-molecule microarrays, primary screen, biochemical, small-molecule microarray, 635 nm fluorescence scan (AID 1106).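 Note: score merges emission near 667 nm with signal to noise over three replicate slides.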 The settings on record: DKK1 binding, higher = more signal.
The test system of assay [10] is Inhibin beta A chain (activin A). The assay can be described thus: INHBA (activin A) binders on microarrays, primary screen, biochemical, small-molecule microarray, 635 nm fluorescence scan (AID 1107).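 Note: mouse activin A protein probed at 4.33 µg/mL on printed slides; score merges bound-protein fluorescence near 667 nm with spot signal-to-noise.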 The settings on record: small-molecule microarray binding, higher = more signal.
In assay [11] the test system is Human papillomavirus type 1a protein E7 (residues 44-93). The assay can be described thus: HPV1a E7 fragment binders on microarrays, primary screen, biochemical, small-molecule microarray, residues 44-93, 635 nm fluorescence (AID 1108).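 Note: E7 fragment applied at 1 µg/mL in TBST for 1 h at 4 C; score combines spot fluorescence with its signal to noise ratio.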 To be noted: small-molecule microarray binding, fluorescence 635 nm; higher = more signal.
Assay [12] is described as follows: modulators of HCV replicon luciferase signal, primary screen, HCV replication inhibitor project, Huh7 cells, luciferase reporter (AID 1109).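 Note: huh7 hepatoma cells harbouring a luciferase neomycin HCV replicon reporter; luciferase luminescence as measure of HCV replicon replication; test concentration not given here.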 To be noted: 48 h, higher = more signal. (In general: In antiviral work, replicon cells carry a viral genome segment that copies itself.)
The target in assay [13] is Left-right determination factor 2 (Homo sapiens) (UniProt O00292). The assay can be described thus: LEFTY2 binders on small-molecule microarrays, primary screen, biochemical, small-molecule microarray, 635 nm fluorescence scan (AID 1110). To be noted: LEFTY2 binding, higher = more signal.
Assay [14] has as its target Calmodulin-1 (Homo sapiens) (UniProt P0DP23). The assay can be described thus: CALM1 binders on microarrays, EGTA buffer, profiling panel, biochemical, small-molecule microarray, Cy5-labelled CALM1 (AID 1111).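 Note: labelled calmodulin applied in Tris saline Tween buffer holding calcium plus EGTA and DTT.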 To be noted: Cy5-CALM1 binding fluorescence, higher = more signal.
The target is the same in assay [15]. The assay can be described thus: calcium-bound CALM1 binders on microarrays, profiling panel, artefact control for SMM control-protein annotation, biochemical, small-molecule microarray, Cy5-labelled CALM1, plus calcium (AID 1112).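 Note: score merges spot fluorescence with signal to noise from triplicate slides.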 To be noted: Cy5-CALM1 binding fluorescence, higher = more signal.
Assay [16] is described as follows: small-molecule microarray binders of probe aWnt5a, primary screen, biochemical, biotinylated probe, 635/667 nm fluorescence (AID 1113).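 Note: score merges 667 nm fluorescence intensity with signal-to-noise per printed feature.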 To be noted: higher = more signal.
Assay [17] in a line: small-molecule microarray binders of probe aShh, primary screen, biochemical, biotinylated probe, 635/667 nm fluorescence (AID 1114).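 Note: probe is biotin-labelled aShh protein from a stem cell growth factor screen; measures binding of labelled protein to compounds printed on the slide; score merges feature fluorescence at 667 nm with signal-to-noise.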 To be noted: higher = more signal.
Assay [18] is described as follows: small-molecule microarray binders of probe aNog, primary screen, biochemical, biotinylated probe, 635/667 nm fluorescence (AID 1115).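 Note: probe is biotinylated aNog protein used at 0.15 µg/mL for 1 h at 4 C; z-score combines 667 nm fluorescence of each spot with its signal to noise.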 The settings on record: higher = more signal.
For assay [19], the target named is Torsin-1A-interacting protein 1 (Homo sapiens) (UniProt Q5JTV8). The assay can be described thus: LAP1 binders from COS7 cell lysate, primary screen, small-molecule microarray, 635/667 nm fluorescence (AID 1116). To be noted: COS7-hLAP1 lysate binding, 635 nm fluorescence, higher = more signal.
Assay [20] addresses Alpha-bungarotoxin (Bungarus multicinctus) (UniProt P60615). The assay can be described thus: alpha-bungarotoxin binders on microarray, profiling panel, artefact control for SMM control protein annotation, biochemical, small-molecule microarray, Alexa647 label, 635/667 nm fluorescence (AID 1117). The settings on record: alpha-BTX-A647 binding fluorescence, higher = more signal.

Chain of Fibroblast growth factor 10 (Homo sapiens) (O15520 whole entry, looked up): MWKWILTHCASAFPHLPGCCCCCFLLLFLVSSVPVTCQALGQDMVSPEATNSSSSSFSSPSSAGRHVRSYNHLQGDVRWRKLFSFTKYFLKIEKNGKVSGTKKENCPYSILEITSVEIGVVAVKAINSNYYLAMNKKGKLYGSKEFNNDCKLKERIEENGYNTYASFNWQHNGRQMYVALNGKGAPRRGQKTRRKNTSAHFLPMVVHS
Chain of Follistatin-related protein 3 (Homo sapiens) (O95633 whole entry, looked up): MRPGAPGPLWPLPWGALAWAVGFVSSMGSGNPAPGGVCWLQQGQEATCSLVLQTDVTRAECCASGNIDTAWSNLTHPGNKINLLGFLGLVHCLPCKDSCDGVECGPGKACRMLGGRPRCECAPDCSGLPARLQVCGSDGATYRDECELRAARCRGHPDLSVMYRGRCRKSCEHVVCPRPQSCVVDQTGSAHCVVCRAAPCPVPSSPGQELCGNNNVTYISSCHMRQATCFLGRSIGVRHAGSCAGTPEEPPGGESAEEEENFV
Chain of Alpha-bungarotoxin (Bungarus multicinctus) (P60615 whole entry, looked up): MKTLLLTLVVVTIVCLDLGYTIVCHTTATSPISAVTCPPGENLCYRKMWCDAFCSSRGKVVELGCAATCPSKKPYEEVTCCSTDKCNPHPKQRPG
Chain of Epidermal growth factor receptor (Homo sapiens) (P00533 whole entry, looked up): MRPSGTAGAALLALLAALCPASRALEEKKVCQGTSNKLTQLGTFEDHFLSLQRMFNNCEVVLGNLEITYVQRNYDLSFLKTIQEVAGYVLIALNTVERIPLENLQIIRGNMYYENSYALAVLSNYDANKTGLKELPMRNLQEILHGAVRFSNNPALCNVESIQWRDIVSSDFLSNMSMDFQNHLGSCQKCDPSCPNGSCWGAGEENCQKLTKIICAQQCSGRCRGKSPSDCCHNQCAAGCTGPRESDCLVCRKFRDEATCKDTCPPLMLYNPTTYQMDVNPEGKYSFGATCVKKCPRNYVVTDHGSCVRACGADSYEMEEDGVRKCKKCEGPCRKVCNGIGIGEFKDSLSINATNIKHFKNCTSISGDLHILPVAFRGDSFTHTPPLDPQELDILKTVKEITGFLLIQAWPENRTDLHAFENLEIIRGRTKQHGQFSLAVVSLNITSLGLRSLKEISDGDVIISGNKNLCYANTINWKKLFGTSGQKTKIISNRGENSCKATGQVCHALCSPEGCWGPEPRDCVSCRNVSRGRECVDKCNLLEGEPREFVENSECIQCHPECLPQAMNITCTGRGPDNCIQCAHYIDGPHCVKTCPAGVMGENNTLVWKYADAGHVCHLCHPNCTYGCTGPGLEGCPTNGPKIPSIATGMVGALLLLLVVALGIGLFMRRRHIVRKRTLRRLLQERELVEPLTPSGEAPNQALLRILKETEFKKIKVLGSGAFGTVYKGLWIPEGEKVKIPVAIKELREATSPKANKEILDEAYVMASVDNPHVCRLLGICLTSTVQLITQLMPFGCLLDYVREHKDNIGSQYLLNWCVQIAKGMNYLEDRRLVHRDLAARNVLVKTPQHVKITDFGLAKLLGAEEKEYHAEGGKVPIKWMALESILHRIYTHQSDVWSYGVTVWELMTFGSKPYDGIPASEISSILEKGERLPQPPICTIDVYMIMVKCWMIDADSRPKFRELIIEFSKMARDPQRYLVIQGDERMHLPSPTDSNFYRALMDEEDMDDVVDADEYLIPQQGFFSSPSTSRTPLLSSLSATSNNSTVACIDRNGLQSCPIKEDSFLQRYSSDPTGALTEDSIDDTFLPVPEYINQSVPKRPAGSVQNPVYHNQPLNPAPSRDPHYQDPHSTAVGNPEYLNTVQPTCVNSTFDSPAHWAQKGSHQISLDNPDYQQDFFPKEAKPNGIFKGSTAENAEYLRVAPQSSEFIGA
Chain of Dickkopf-related protein 1 (Homo sapiens) (O94907 whole entry, looked up): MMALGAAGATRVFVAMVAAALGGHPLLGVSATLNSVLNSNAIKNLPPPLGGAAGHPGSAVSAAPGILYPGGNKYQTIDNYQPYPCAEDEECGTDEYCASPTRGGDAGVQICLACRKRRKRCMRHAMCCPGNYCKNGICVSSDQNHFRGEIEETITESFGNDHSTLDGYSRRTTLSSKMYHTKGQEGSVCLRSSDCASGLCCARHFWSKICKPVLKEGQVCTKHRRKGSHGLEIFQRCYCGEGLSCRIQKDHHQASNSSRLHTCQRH
Chain of Torsin-1A-interacting protein 1 (Homo sapiens) (Q5JTV8 whole entry, looked up): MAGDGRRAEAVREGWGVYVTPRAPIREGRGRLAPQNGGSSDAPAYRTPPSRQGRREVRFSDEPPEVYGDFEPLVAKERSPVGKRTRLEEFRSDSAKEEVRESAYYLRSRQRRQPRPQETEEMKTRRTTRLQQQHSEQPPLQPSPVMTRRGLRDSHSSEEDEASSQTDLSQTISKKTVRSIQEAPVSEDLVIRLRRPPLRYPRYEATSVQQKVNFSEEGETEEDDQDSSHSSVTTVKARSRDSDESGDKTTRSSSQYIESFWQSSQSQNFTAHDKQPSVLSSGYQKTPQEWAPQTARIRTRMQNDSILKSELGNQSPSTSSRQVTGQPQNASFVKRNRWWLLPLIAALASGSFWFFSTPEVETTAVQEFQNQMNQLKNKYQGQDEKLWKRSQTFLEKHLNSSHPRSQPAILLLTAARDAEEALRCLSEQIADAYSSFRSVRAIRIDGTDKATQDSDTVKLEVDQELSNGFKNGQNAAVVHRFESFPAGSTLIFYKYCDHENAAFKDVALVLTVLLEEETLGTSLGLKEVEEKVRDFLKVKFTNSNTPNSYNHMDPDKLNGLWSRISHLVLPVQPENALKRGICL
Chain of Left-right determination factor 2 (Homo sapiens) (O00292 whole entry, looked up): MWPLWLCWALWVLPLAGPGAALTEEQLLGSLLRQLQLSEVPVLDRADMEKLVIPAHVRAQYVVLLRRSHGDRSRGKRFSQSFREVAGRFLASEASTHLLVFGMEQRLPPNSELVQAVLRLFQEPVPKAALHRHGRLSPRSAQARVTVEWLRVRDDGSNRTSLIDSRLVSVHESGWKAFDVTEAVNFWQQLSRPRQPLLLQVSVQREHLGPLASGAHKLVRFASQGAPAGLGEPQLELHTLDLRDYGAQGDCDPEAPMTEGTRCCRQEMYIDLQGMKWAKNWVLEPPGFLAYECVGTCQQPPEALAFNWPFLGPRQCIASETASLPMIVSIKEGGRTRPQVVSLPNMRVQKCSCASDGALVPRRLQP

For `C=CCN(CCCCC)C(=O)C1N(c2c(Cl)cccc2CO)C(=O)C2C(C(=O)O)C3C=CC21O3` (stereo not given), the composite z-score in assay [1] is -0.116 and 0.397; in assay [2] it was 0.784 and 0.13; in [3] it was 0.479 and 1.12; in assay [5], -1.35 and -1.3; in [6], -0.607 and -1.18; in assay [7], -3.02 and -1.91. The composite z-score in assay [8] was -2.09 and -2.23; in [9], -2.91 and -2.56; in assay [10] it was -1.96 and -1.99; in [11], -0.495 and -1.04; in [13], -1.3 and -3.32; in assay [14] it was -0.522 and -1.03. For the same compound, the composite z-score in assay [15] is 0.639 and 0.545; in assay [16], -0.292 and -0.23; in assay [17], -0.214 and -0.262; in [18], 0.0029 and 0.0473; in assay [19], 0.443 and -0.697; in assay [20], -1.91 and -1.04. In addition, the z-score in [4] is -0.282 (inactive) and -0.455 (inactive); in [12] it was -1.62 and -0.992.

Turning to `C=C[C@H](OC)[C@@H](O)c1ccc(O)c(F)c1`, the composite z-score in [1] was 1.2 and -1.38; in [2] it was -0.48 and -0.349; in assay [3], 0.7 and 0.65; in [5] it was -1.35 and -1.61; in assay [6] it was -2.09 and -1.69; in assay [7], -2.36 and -1.75. The composite z-score is -1.89 and -1.94 in assay [8]; -2 and -1.4 in assay [9]; -1.87 and -1.2 in assay [10]; -1.18 and -1.38 in assay [11]; -2.27 and -2.63 in [13]; -1.27 and -0.866 in [14]. Also, the composite z-score was -0.625 and -0.713 in assay [15]; -0.244 and -0.356 in assay [16]; -0.262 and -0.282 in assay [17]; -0.173 and -0.8 in assay [18]; -0.753 and -1.81 in assay [19]; -1.36 and -0.191 in assay [20]. Further, the z-score in assay [4] was -0.257 (inactive) and 0.0293 (inactive); in assay [12], 0.156 and -0.114.

As for `COc1ccc(-c2ccc3c(n2)CCCN3CC(O)CN2CCCc3nc(-c4ccc(Br)cc4)ccc32)cc1` (stereo not given), the composite z-score is 1.01 and 0.727 in assay [1]; 0.507 and 0.293 in assay [2]; 0.0498 and 0.803 in assay [3]; 0.829 and 0.6 in [5]; 0.682 and 0.382 in assay [6]; 0.476 and 0.459 in assay [7]. Besides, the composite z-score was 0.868 and 0.601 in assay [8]; 0.372 and 0.291 in [9]; 1.33 and -1.05 in [10]; 0.363 and -0.763 in assay [11]; 0.61 and 0.922 in assay [13]; 0.347 and 0.413 in [14]. Besides, the composite z-score in assay [15] is 0.116 and -0.108; in assay [16], 0.0994 and -0.006; in [17], 0.896 and 0.233; in assay [18] it was 0.202 and 0.309; in [19], 0.498 and 0.282; in assay [20], 2.04 and 1.76. Further, the z-score is 0.0317 (inactive) and -0.356 (inactive) in assay [4]; -2.44 and -0.174 in assay [12].

On to `CC(C)CCN1CCc2nc(-c3ccccc3)c3c(c2C1)CO[C@@H](C)C3`, for which the composite z-score in assay [1] is -0.0208; in [2] it was 0.233; in [3] it was -0.148; in assay [5] it was 0.476; in [6], 0.77; in assay [7], 0.516. The composite z-score in assay [8] is 0.579; in assay [9], 0.689; in assay [10] it was 0.55; in assay [11], 1.35; in assay [13], 0.457; in assay [14] it was -0.083. Moreover, the composite z-score in assay [15] is -0.399; in assay [16] it was -0.0944; in assay [17], -0.138; in assay [18], -0.036; in [19], 0.565; in assay [20], 0.416. For the same compound, the z-score is 0.109 (inactive) in assay [4] and -0.952 in [12].

`C[C@@H]1CN2[C@@H](CC[C@@H](C)[C@@H]2c2ccc(Br)cc2)C(=O)O1`: the composite z-score in assay [1] was -0.638 and -0.597; in assay [2], -0.295 and -0.239; in assay [3], -0.211 and -0.583; in assay [5], -0.0428 and 0.337; in [6] it was -0.534 and -0.046; in [7] it was 0.167 and 0.49. Further, the composite z-score in assay [8] was -0.579 and -0.462; in assay [9], 0.313 and 0.233; in [10] it was 0.502 and 0.45; in [11] it was -0.561 and -0.15; in assay [13] it was 0.57 and 0.0106; in [14], -0.235 and -0.676. For the same compound, the composite z-score in [15] is -0.535 and 0.1; in assay [16], -0.148 and -0.206; in assay [17], -0.59 and -0.428; in assay [18], 0.0014 and -0.287; in assay [19], -0.0307 and -0.0763; in assay [20], -0.209 and 0.0857. In addition, the z-score in assay [4] is -0.142 (inactive) and -1.21 (inactive); in assay [12] it was -0.67 and 1.5.
